Results from the supplement of paper PMC9694430.

system: LOC_OS07G06570-cb004; assay: thermal shift delta Tm vs DMSO control; higher = stronger stabilization (binding); settings: 12.5 µM; protein concentration 2 µM
In short: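 The melting temperature shift given here is a triplicate mean, measured against protein that received only DMSO. Melting temperatures came from Boltzmann fits of differential scanning fluorimetry data on E. coli-expressed, purified rice kinase domain constructs. Each 19.5 μl well contained 2 μM kinase, 100 mM potassium phosphate pH 7.5, 150 mM NaCl, 10% glycerol, 5 × SYPRO Orange and compound in DMSO. Plates were scanned from 25°C to 95°C at 0.05°C/s.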

| Structure (SMILES) | thermal shift delta Tm [°C] |
| --- | --- |
| O=C1NC(=O)C(c2ccccc2[N+](=O)[O-])=C1Nc1ccc(O)c(Cl)c1 | 2.88 |
| CCOc1cc2ncc(C#N)c(Nc3ccc(OCc4ccccn4)c(Cl)c3)c2cc1NC(=O)/C=C/CN(C)C [Neratinib (HKI-272)] | 1.96 |
| CCCS(=O)(=O)Nc1ccc(F)c(C(=O)c2c[nH]c3ncc(-c4ccc(Cl)cc4)cc23)c1F [Vemurafenib (PLX4032, RG7204)] | 2.33 |
| Cc1cn(-c2cc(NC(=O)c3ccc(C)c(Nc4nccc(-c5cnccn5)n4)c3)cc(C(F)(F)F)c2)cn1 [Radotinib] | 1.06 |
| OC(c1cc(-c2ccc(Cl)cc2)nc2ccccc12)C1CCCCN1 (stereo not drawn) [Vacquinol-1] | 0.14 |
| Cc1cc(CS(=O)(=O)c2ccccc2)cc(OCc2ccc(CN3CCC[C@@H]3CO)cc2)c1 | 1.18 |
| Clc1ccc(Nc2nnc(Cc3ccncc3)c3ccccc23)cc1 [Vatalanib (PTK787) 2HCl] | 0.43 |
| CN1CCN(c2ccc(Nc3cc(-c4cccc(-n5ccc6cc(C7CC7)cc(F)c6c5=O)c4CO)cn(C)c3=O)nc2)CC1 | 1.21 |
| O=C1NC(=O)[C@@H](c2cn3c4c(cccc24)CCC3)[C@@H]1c1c[nH]c2ccccc12 [Tivantinib (ARQ 197)] | 0.51 |
| COc1cc(-c2cc(-c3ccc(N4CCNCC4)cc3)cnc2C)cc(OC)c1OC | 0.35 |
| Cn1ncc(Cl)c1-c1cc(C(=O)N[C@H](CN)Cc2ccc(F)c(F)c2)oc1Cl | -0.35 |
| C[C@H](Nc1ncnc2nc[nH]c12)c1cc2cccc(Cl)c2c(=O)n1-c1ccccc1 [Duvelisib (IPI-145, INK1197)] | 0.07 |
| COc1cc2ncnc(Nc3ccc(F)c(Cl)c3)c2cc1OCCCN1CCOCC1 [Gefitinib (ZD1839)] | 0.99 |
| C[C@@H](N)c1ccc(C(=O)Nc2ccnc3[nH]ccc23)cc1 | 0.72 |
| Cc1ccc(C(=O)Nc2cccc(C(F)(F)F)c2)cc1Nc1nc(-c2cccnc2)nc2c1cnn2C | 1.07 |
| O=C1NC(=O)/C(=C/c2ccc3nccc(-c4ccncc4)c3c2)S1 | 1.03 |
| Oc1c2ccccc2c2c3c(cccc13)N=N2 | 1.14 |
| C=CC(=O)Nc1ccc2ncnc(Nc3cccc(Br)c3)c2c1 | 0.91 |
| COc1cc2nccc(Oc3ccc(NC(=O)NC4CC4)c(Cl)c3)c2cc1C(N)=O [Lenvatinib (E7080)] | 0.84 |

| Structure (SMILES) | thermal shift delta Tm [°C] |
| --- | --- |
| CN1CCCN(C(=O)c2cccc(-c3ccc(/C=C4/C(=O)Nc5ccc(Cl)cc54)o3)c2)CC1 | 2.41 |
| CCc1cnn2c(NCc3ccc[n+]([O-])c3)cc(N3CCCC[C@H]3CCO)nc12 | 0.51 |
| O=C(Nc1ccc(OC(F)(F)F)cc1)c1sccc1NCc1ccnc2ccccc12 | 0.2 |
| CCOC(=O)c1cnc2ccc(-c3cncc(NS(=O)(=O)c4ccccc4)c3)cn12 | 0.45 |
| CCCNC(=O)Nc1ccc(Oc2ncnc3cc(OC)c(OC)cc23)cc1Cl | 0.73 |
| Cc1cc(Nc2ncnc3ccc(-c4ccc(CNCCS(C)(=O)=O)o4)cc23)ccc1Oc1ccn2ncnc2c1 [HER2-Inhibitor-1] | 1.57 |
| COc1cc2c(Oc3ccc(NC(=O)C4(C(=O)Nc5ccc(F)cc5)CC4)cc3F)ccnc2cc1OCCCN1CCOCC1 | 0.2 |
| Cn1cc(-c2ccc3c(c2)CCN3C(=O)Cc2cccc(C(F)(F)F)c2)c2c(N)ncnc21 | 0.97 |
| O=C(c1ccc(Nc2nccc(-c3cc4ccccc4s3)n2)cc1)N1CCC(N2CCCC2)CC1 [IKK-16 (IKK Inhibitor VII)] | 0.72 |
| Cc1cc(NC(=O)c2cccc(NC(=O)/C=C/CN(C)C)c2)ccc1Nc1nccc(-c2cccnc2)n1 | 1.56 |
| CC(C)[C@H](CO)Nc1nc(Nc2cccc(Cl)c2)c2ncn(C(C)C)c2n1 [Purvalanol A] | 0.14 |
| C=CC(=O)Nc1cccc(Nc2nc(Nc3ccc(OCCOC)cc3)ncc2F)c1 | 0.79 |
| Cc1c(C(=O)Nc2ccc(Oc3ccnc4[nH]cc(-c5ccccc5)c34)c(F)c2)c(=O)n(-c2ccc(F)cc2)n1C | 1.05 |
| COc1cc(Nc2ncc(F)c(Nc3ccc4c(n3)N(COP(=O)(O)O)C(=O)C(C)(C)O4)n2)cc(OC)c1OC [Fostamatinib (R788)] | 0.55 |
| CC(C)c1c2cc(-c3ccnc(NC4CCC(NC5CCOCC5)CC4)n3)ccc2nn1C (stereo not drawn) | 1.62 |
| Cc1nc2ccc(-n3ncc(C(=O)c4cc5ccccc5[nH]4)c3N)cc2[nH]1 | -0.34 |
| COc1cc2ncnc(Sc3nnc(C)s3)c2cc1OC | 1.21 |
| CCOc1cn(-c2ccc(F)cc2C)nc1C(=O)Nc1ccc(Oc2ccnc3cc(OC)c(OC)cc23)c(F)c1 | 0.82 |
| COc1ccc([C@@H]2OC[C@H]3[C@@H]2CO[C@@H]3c2ccc(O[C@@H]3O[C@H](CO)[C@@H](O)[C@H](O)[C@H]3O)c(OC)c2)cc1OC [Forsythin] | 0.89 |
